Consider 17 molecules from PubChem BioAssay (EPA / NIEHS).

Activity calls are given as the source filed them. The calls were made as follows: active = hit-call score of the fitted dose curve at least 0.9, where 1 is the maximum; inactive = score below 0.9.

Read-out in experiment [1]: Human Leukocyte Antigen - DR isotype (HLADR), HLA-DRA (gene 3122)
The experiment in a line: BSK_BE3C_HLADR: BioMAP Diversity Plus: BE3C Assay for Human Leukocyte Antigen - DR isotype (HLADR) Biomarker Activity (AID 2283032). The note with it: primary human bronchial epithelial cells; actives raise or lower the signal. Summed up: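 Primary human bronchial epithelial cells (BE3C); 24 h chemical exposure; HLA-DR by ELISA; bidirectional curve fit vs DMSO baseline.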

Read-out in experiment [2]: Vascular cell adhesion molecule 1 (VCAM1), VCAM1 (gene 7412)
The experiment in a line: BSK_4H_VCAM1: BioMAP Diversity Plus: 4H Assay for Vascular cell adhesion molecule 1 (VCAM1) Biomarker Activity (AID 2283033).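 As to outcome: cell-surface VCAM-1 protein measured by ELISA.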 Particulars: primary human endothelial cells (HUVEC); actives raise or lower the signal. In outline:
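HUVEC, 24 h post-dose; VCAM-1 by ELISA. Bidirectional curve fit vs DMSO baseline. Parallel SRB total-protein stain (0.1% SRB after 10% TCA fixation, 560 nm) for cytotoxicity.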

Read-out in experiment [3]: Interferon-gamma inducible Protein 10 (IP10), CXCL10 (gene 3627)
As to the kind of experiment: BSK_BE3C_IP10: BioMAP Diversity Plus: BE3C Assay for Interferon-gamma inducible Protein 10 (IP10) Biomarker Activity (AID 2283034). Particulars: primary human bronchial epithelial cells; actives raise or lower the signal. In outline: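 ELISA readout of IP-10 in BE3C system: primary human bronchial epithelial cells, 24 h post-dosing; bidirectional curve fit vs DMSO baseline.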

Read-out in experiment [4]: Monokine induced gamma interferon (MIG), CXCL9 (gene 4283)
The experiment in a line: BSK_BE3C_MIG: BioMAP Diversity Plus: BE3C Assay for Monokine induced gamma interferon (MIG) Biomarker Activity (AID 2283035).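 As to outcome: MIG protein measured by ELISA in BE3C cultures after 24 h of dosing.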 The note with it: primary human bronchial epithelial cells; actives raise or lower the signal. Summed up:
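hu bronchial epithelial 1° cells, 24 h cpd; MIG by ELISA; bidirectional fit, DMSO = baseline.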

Read-out in experiment [5]: Transforming growth factor beta 1 (TGFb1), TGFB1 (gene 7040)
As to the kind of experiment: BSK_BE3C_TGFb1: BioMAP Diversity Plus: BE3C Assay for Transforming growth factor beta 1 (TGFb1) Biomarker Activity (AID 2283036;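 as to outcome: TGF-b1 protein level measured by ELISA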). The note with it: primary human bronchial epithelial cells; actives raise or lower the signal. In outline:
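Read-out: ELISA for TGF-b1 in primary human bronchial epithelial cultures, 24 h post-dose. Bidirectional curve fitting vs DMSO control; gain or loss of signal both scored.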

Read-out in experiment [6]: Plasminogen activator inhibitor-1 (PAI1), SERPINE1 (gene 5054)
The experiment in a line: BSK_BE3C_PAI1: BioMAP Diversity Plus: BE3C Assay for Plasminogen activator inhibitor-1 (PAI1) Biomarker Activity (AID 2283037). Particulars: primary human bronchial epithelial cells; actives raise or lower the signal. Summed up: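 ELISA read-out of PAI-1 from human bronchial epithelial primary cells, 24 h post-dosing; bidirectional curve fit vs DMSO baseline, gain or loss of signal scored.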

Read-out in experiment [7]: urokinase plasminogen activator (uPA), PLAU (gene 5328)
The experiment in a line: BSK_BE3C_uPA: BioMAP Diversity Plus: BE3C Assay for urokinase plasminogen activator (uPA) Biomarker Activity (AID 2283038).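 As to outcome: uPA protein level quantified by ELISA in cell cultures; uPA read one day after compound addition.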 The note with it: primary human bronchial epithelial cells; actives raise or lower the signal. In outline:
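Bronchial epithelial cells (human, primary); chemical 24 h; uPA by ELISA; bidirectional fit vs DMSO. SRB (0.1%, after 10% TCA fixation, 560 nm) in parallel cultures for cytotoxicity.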

Read-out in experiment [8]: Urokinase-type plasminogen activator receptor (uPAR), PLAUR (gene 5329)
As to the kind of experiment: BSK_BE3C_uPAR: BioMAP Diversity Plus: BE3C Assay for Urokinase-type plasminogen activator receptor (uPAR) Biomarker Activity (AID 2283039).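 As to outcome: uPAR protein level measured by ELISA on the cells; cells exposed to compound for one day before measurement.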 Particulars: primary human bronchial epithelial cells; actives raise or lower the signal. Summed up: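 ELISA readout of uPAR on human lung primary bronchial epithelial cells, 24 h post-dosing. Bidirectional curve fit relative to DMSO vehicle baseline; gain or loss of signal both scored.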

Read-out in experiment [9]: Interleukin-6 (IL6), IL6 (gene 3569)
The experiment in a line: BSK_CASM3C_IL6: BioMAP Diversity Plus: CASM3C Assay for Interleukin-6 (IL6) Biomarker Activity for (AID 2283040). Particulars: primary human coronary artery smooth muscle cells; actives raise or lower the signal.

Read-out in experiment [10]: Tissue plasminogen activator (tPA), PLAT (gene 5327)
The experiment in a line: BSK_BE3C_tPA: BioMAP Diversity Plus: BE3C Assay for Tissue plasminogen activator (tPA) Biomarker Activity (AID 2283041).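 As to outcome: tPA level quantified by ELISA one day after compound addition.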 The note with it: primary human bronchial epithelial cells; actives raise or lower the signal. In outline:
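ELISA read-out of tPA on human primary bronchial epithelial cells, 24 h post-dosing; bidirectional fit vs DMSO negative control/baseline.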

With `CCCCCCCCOC(=O)c1ccccc1C(=O)OCCCCCCCC`, the result in [1], in experiment [2], in [3], in experiment [4], in experiment [5] and in experiment [6] was inactive. The outcome in experiment [7], in experiment [8], in experiment [9] and in experiment [10] was inactive.
Regarding `c1ccc(-c2ccccc2)cc1`, the result in [1], in experiment [2], in experiment [3], in [4], in experiment [5] and in experiment [6] was inactive. Also, the result in [7], in experiment [8], in experiment [9] and in experiment [10] was inactive.
Turning to `CC(C)(c1ccccc1)c1ccc(O)cc1`, the AC50 in experiment [1] is 30.4 µM (active); in experiment [2], 32.1 µM (active); in experiment [3] it was 30.5 µM (active); in experiment [4] it was 32.2 µM (active); in experiment [5], 33.4 µM (active); in [6] it was 34.1 µM (active). Also, the AC50 in experiment [10] was 29.3 µM (active). Besides, the outcome in experiment [7], in experiment [8] and in experiment [9] was inactive.
On to `CCC(=O)O[C@H]1CC[C@H]2[C@@H]3CCC4=CC(=O)CC[C@]4(C)[C@H]3CC[C@]12C`, for which the AC50 in experiment [1] was 32.9 µM (active); in [2], 37.4 µM (active). Also, the result in experiment [3], in experiment [4], in experiment [5], in experiment [6], in [7] and in experiment [8] was inactive. Further, the outcome in experiment [10] was inactive.
Take `N#Cc1ccc(N(CC(N)=O)CC(F)(F)F)cc1C(F)(F)F`: the result in experiment [1], in [2], in [3], in experiment [4], in experiment [5] and in experiment [6] was inactive. The outcome in experiment [7], in experiment [8], in experiment [9] and in experiment [10] was inactive.
`CC(c1ccc(O)cc1)(c1ccc(O)cc1)c1ccc(O)cc1`: the AC50 in [1] was 2.08 µM (active); in [2], 24 µM (active); in experiment [3], 2.57 µM (active); in experiment [4], 2.2 µM (active); in experiment [5], 1.92 µM (active); in [6], 3.29 µM (active). For the same molecule, the AC50 was 3.25 µM (active) in [7], 2.4 µM (active) in experiment [8] and 3.85 µM (active) in experiment [10]. Further, the outcome in experiment [9] was inactive.
Regarding `ClC(Cl)=C(c1ccc(Cl)cc1)c1ccc(Cl)cc1`, the result in experiment [1], in experiment [3], in experiment [4], in experiment [5], in [6] and in [8] was inactive. Moreover, the outcome in experiment [9] and in experiment [10] was inactive. Besides, the AC50 is 28.6 µM (active) in experiment [2] and 13.1 µM (active) in experiment [7].
With `Cc1cc(O)ccc1Cl`, the outcome in experiment [1], in experiment [2], in experiment [3], in experiment [4], in experiment [5] and in experiment [6] was inactive. For the same molecule, the outcome in experiment [7], in experiment [8], in [9] and in experiment [10] was inactive.
As for `ClC1=C(Cl)[C@]2(Cl)[C@@H]3[C@H]4C[C@H]([C@@H]5O[C@H]45)[C@@H]3[C@@]1(Cl)C2(Cl)Cl`, the outcome in experiment [1], in experiment [2], in experiment [3], in [4], in experiment [5] and in experiment [6] was inactive. Besides, the result in experiment [7], in [8], in [9] and in experiment [10] was inactive.
As to `O=C(O)C(F)(F)C(F)(F)C(F)(F)C(F)(F)C(F)(F)F`, the result in experiment [1], in experiment [2], in experiment [3], in experiment [4], in [5] and in experiment [6] was inactive. For the same molecule, the outcome in experiment [7], in experiment [8], in experiment [9] and in [10] was inactive.
Regarding `C[C@]12CCC(=O)C=C1CC[C@@H]1[C@@H]2CC[C@]2(C)C(=O)CC[C@@H]12`, the outcome in experiment [1], in [2], in experiment [3], in experiment [4], in experiment [5] and in experiment [6] was inactive. In addition, the result in [7], in experiment [8], in experiment [9] and in [10] was inactive.
Turning to `COc1ccc(O)c(C(C)(C)C)c1`, the outcome in experiment [1], in experiment [2], in [3], in experiment [4], in [6] and in [7] was inactive. Also, the result in experiment [8], in experiment [9] and in experiment [10] was inactive.
For the molecule `Nc1ccc(-c2ccc(N)cc2)cc1`, the result in [1], in [2], in [3], in [4], in [5] and in experiment [6] was inactive. Moreover, the outcome in [7], in [8] and in [9] was inactive. Also, the AC50 in experiment [10] was 6.73 µM (active).
For `CC(C)C(=O)OCC(C)(C)C(OC(=O)C(C)C)C(C)C` (configuration not stated), the result in experiment [1], in experiment [2], in [3], in experiment [4], in experiment [5] and in [6] was inactive. For the same molecule, the result in [7], in experiment [8], in experiment [9] and in experiment [10] was inactive.
Turning to `CCCCCCCCCC[N+](C)(C)CCCCCCCCCC`, the AC50 in experiment [1] is 4.45 µM (active); in [3], 5.48 µM (active); in experiment [4] it was 8.77 µM (active); in experiment [5] it was 5.35 µM (active); in experiment [6], 3.71 µM (active); in experiment [7], 5.43 µM (active). The concentration at half-maximal activity (AC50) in experiment [8] is 5.55 µM (active); in [9] it was 4.9 µM (active); in [10], 3.61 µM (active).
In the case of `CCOC(=O)C(O)(c1ccc(Cl)cc1)c1ccc(Cl)cc1`, the result in [1], in experiment [4], in [5], in [7], in experiment [8] and in experiment [9] was inactive. Further, the outcome in [10] was inactive. For the same molecule, the AC50 in experiment [2] was 30.7 µM (active); in experiment [3], 31.1 µM (active); in [6], 14.7 µM (active).
Consider `Cc1cccc([N+](=O)[O-])c1`, for which the outcome in experiment [1], in experiment [2], in experiment [3], in experiment [4], in experiment [5] and in experiment [6] was inactive. Further, the outcome in experiment [7], in experiment [8], in experiment [9] and in experiment [10] was inactive.
